Source: PubChem (National Center for Advancing Translational Sciences (NCATS))
HSD17B inh: inhibitors of human HSD17B10 dehydrogenase. Potency, µM (doses to about 57.1 µM), hits mostly inhibitors. recombinant HSD17B10, NADH fluorescence kinetic. 75,000 tested, 7.6% active. AID 893. Q99714;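 note: the protocol describes HADH2 (HSD17B10) and not the HSD17B4 of the title; nearly all actives have a fitted effect of over 70% in size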
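His-tagged E. coli-expressed HADH2 at 20 nM in 100 mM Tris-HCl pH 9.0 with 0.01 % Tween-20, preincubated 15 min with compound at room temperature. Reaction with 1 mM NAD+ and 90 uM beta-hydroxybutyryl coenzyme A; NADH fluorescence (360/450 nm) read kinetically over 4 min, last minus first point.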
ERK AVP block: vasopressin-driven ERK pathway inhibition. Potency, µM (titrated, usually from 57.5 µM), hits mostly inhibitors. HEK293-V1b, vasopressin-stimulated pERK AlphaScreen. AID 995. 72,000 tested, 0.99% active; note: nearly all actives have a fitted effect of over 55% in size
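HEK293 cells stably expressing V1b receptor, preincubated 30 min at 37 °C with compound, then stimulated 5 min with 25 nM vasopressin. Phospho-ERK by AlphaScreen SureFire after 5 h RT; normalized to DMSO and vasopressin; AC50 by Hill fit.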
PK Bst: pyruvate kinase (B. stearothermophilus) modulation; purified pyruvate kinase, luminescence ATP production; ribose 5-phosphate activator present at AC10; 51,000 tested, 1.2% active; Potency, µM; in the data active = potency below about 11 µM; inconclusive = mostly about 12 µM to 25 µM;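 the screen sought inhibitors and activators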
Luciferase inh: blocks Photinus pyralis firefly luciferase activity. Potency, µM (series often up to 57.1 µM), usual class: inhibitors. 72,000 tested, 2.2% active. AID 411. P08659. purified firefly luciferase, luminescence, 8 min; note: nearly all actives have a fitted effect of over 40% in size
Target sequence (P08659 whole entry, looked up): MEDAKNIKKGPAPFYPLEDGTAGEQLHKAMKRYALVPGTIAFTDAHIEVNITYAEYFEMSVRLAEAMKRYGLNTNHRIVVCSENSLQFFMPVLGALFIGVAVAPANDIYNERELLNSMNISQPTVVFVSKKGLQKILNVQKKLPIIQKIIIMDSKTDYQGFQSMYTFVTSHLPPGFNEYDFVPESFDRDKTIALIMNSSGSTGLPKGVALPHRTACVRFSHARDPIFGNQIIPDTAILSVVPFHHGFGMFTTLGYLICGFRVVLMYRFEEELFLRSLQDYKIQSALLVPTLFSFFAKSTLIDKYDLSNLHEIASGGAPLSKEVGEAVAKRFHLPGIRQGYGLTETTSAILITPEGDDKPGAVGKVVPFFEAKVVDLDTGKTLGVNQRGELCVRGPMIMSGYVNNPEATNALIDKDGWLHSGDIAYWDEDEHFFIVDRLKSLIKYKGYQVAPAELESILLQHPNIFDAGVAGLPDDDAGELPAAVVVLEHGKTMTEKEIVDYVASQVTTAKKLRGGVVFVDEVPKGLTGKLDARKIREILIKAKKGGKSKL
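Here, luciferase activity is measured as luminescence following an 8 min room-temperature reaction at 10 uM ATP, pH 7.2. Every library sample is titrated.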
HADH2 inhib: HADH2 (human) dehydrogenase inhibition | AID 886 | recombinant HADH2, NADH fluorescence, beta-hydroxybutyryl-CoA | Q99714 | 73,000 tested, 3.4% active | Potency, µM (titrated, usually from 57.1 µM), most hits filed as inhibitors; note: nearly all actives have a fitted effect of over 60% in size
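NADH fluorescence (ex 360/em 450 nm) read every 30 s for 4 min; activity taken as last-minus-first time point difference. Enzyme 20 nM, NAD+ 1 mM, beta-hydroxybutyryl-CoA 90 uM, pH 9.0 Tris buffer.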
15-hLO inh: inhibitors of human 15-lipoxygenase (ALOX15); P16050; purified 15hLO-1, xylenol orange hydroperoxide absorbance; Potency, µM (series often up to 57.1 µM), hits mostly inhibitors; 74,000 tested, 1.4% active; note: nearly all actives have a fitted effect of over 55% in size
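Hydroperoxide formed from arachidonic acid (50 uM) by purified human 15hLO-1 (40 nM) oxidizes ferrous iron, and the ferric-xylenol orange complex is read at 573 versus 405 nm. Compounds were preincubated 15 min; reaction ran 6 min at room temperature.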
Numbers stand for hits; n = inactive; u = inconclusive; x = not tested or not shown; ! = not confirmed by another sample; [ ] = dose if it differs, or a comment. Most compounds without a hit are left out; they make up all but 11% or so of the library. Unless noted, calls come from the whole dose curve; as a rule, active = well fitted curve in the direction sought with a large enough effect; inconclusive = small, poorly fitted or top-dose-only effect, or another doubt; inactive = no such curve, though single readings can be large; an effect the other way counts as inactive or inconclusive.

SMILES	HSD17B inh	ERK AVP block	PK Bst	Luciferase inh	HADH2 inhib	15-hLO inh
O=C1c2ccccc2C(=O)N1Cc1nc2ccccc2o1	n	n	x	n	n	n
Cc1ccc(CNC(=O)c2cc3c(=O)n4ccccc4nc3n(Cc3ccco3)c2=N)cc1	x	x	n	n	x	x
CCOC(=O)N1CCN(C(=O)c2cc3c(=O)[nH]c4ccccc4c3s2)CC1	20µM	n	x	n	u	n
CS(=O)(=O)c1cccc(C(=O)NCc2ccccc2)c1	n	n	n	n	u	n
COc1ccc(N2CCN(c3cc(C)c4ccc(O)cc4n3)CC2)cc1	32µM	x	x	n	25µM	n
O=C1C=C(NCCc2cc(Br)c(O)c(Br)c2)C(=O)c2ncccc21	n[11.4 µM]	n[11.5 µM]	x	n[11.4 µM]	0.631µM	u
CCNc1ncc2nc(C)c(=O)n(Cc3cccs3)c2n1	16µM	16µM	x	n[11.4 µM]	n	n
O=C(CCC1N=C2c3ccccc3N=C(SCc3ccccc3Cl)N2C1=O)NCc1ccco1 (stereo not given)	32µM	n	n	n	u	n
COC(=O)C(O)C1C(C)(C)C(OC(C)=O)C2CC3=C4CC(=O)OC(c5ccoc5)[C@]4(C)CCC3[C@@]1(C)C2=O (stereo not given in full)	n	n	x	x	x	n
CCOC(=O)N1CCN(c2c(F)cc3[nH]c(=S)[nH]c3c2Br)CC1	n	n	n	n	n	u
CCOc1ccc2nc(N3CCC(C(=O)N4CCN(c5ccccn5)CC4)CC3)sc2c1	n	20µM	x	6.31µM	n	n
COc1ccc2[nH]c(I)c(CCNC(C)=O)c2c1	n	n	x	n	n	n
CN(C)S(=O)(=O)c1cccc(C(=O)Nc2cc(Cl)ccc2O)c1	n	n	n	13µM	n	n
O=C(Nc1ccccc1)[C@@]12C[C@@H]1/C(=N/O)c1ccccc1O2	n	n	x	n	n	n
COc1ccc(C(=O)c2ccc(OC)c(OC)c2)cc1OC	n	n	n	n	n	n
CCc1c(C)c2cc(Cl)c(O)c(CN(C)C)c2oc1=O	7.9µM	n	n	n	3.2µM	n
O=C(/C=C\c1ccc(O)cc1)c1ccc(O)cc1O	n	u	x	25.1µM	u	u
CCC1=C/C(=C/N(C)c2ccccc2)C(=O)S1	25µM	n	n	n	4µM	25µM
Cc1cccc2c1nc(-c1ccccc1)n1cnnc21	25µM	n	n	n	n	n
CCN(CC)c1ccc2cc(NC(=O)CCC(=O)O)c(=O)oc2c1	25.1µM	n	n	15.8µM	u	n
Cc1c(OCc2nn[nH]n2)ccc2c3c(c(=O)oc12)CCCC3	25µM	n	x	n	n	n
CCOc1ccc2nc3ccc4[nH]onc4c3c2c1	32µM	n	x	n	n	n
Clc1cccc(Cl)c1COc1ccccn1	n	n	9.8	n	n	n
N#CCCn1c(=O)c(CCc2ccccc2)nc2cnc(Oc3cccc(Cl)c3)nc21	n	n	x	n[11.4 µM]	n	n
CCCCCCN(C(=O)CCCCCN1C(=O)NC(c2ccccc2-c2ccccc2)C(C(=O)OCc2ccccc2)=C1C)C(C(=O)NCCCC)c1ccc(OCC(=O)OC)c(C(=O)OC)c1 (stereo not given)	n	n	x	x	n	n
SMILES	HSD17B inh	ERK AVP block	PK Bst	Luciferase inh	HADH2 inhib	15-hLO inh
CN1CCN(c2ncc3nc(-c4ccc(Cl)cc4)c(=O)n(C4CC4)c3n2)CC1	25µM	n	x	n[11.4 µM]	n	n
CSc1nc2ccc(Nc3nc(N4CCOCC4)nc(N4CCOCC4)n3)cc2s1	25µM	u	x	n	n[11.4 µM]	u
CCc1ccc(C(=O)CSC2=C(C#N)C(c3ccco3)C(C(C)=O)=C(C)N2)cc1 (stereo not given)	u	n	x	n	32µM	10µM
CCc1c(C)c2cc(Cl)c(O)c(CN(CC)CC)c2oc1=O	7.9µM	n	n	n	2.5µM	n
Cc1ccc2c(c1)-c1cc(C)nn1C(c1ccc3c(c1)OCO3)N2 (stereo not given)	25µM	n	u	n	n	u
Cc1onc(-c2ccccc2)c1C(=O)Nc1nc2c(s1)CCCC2	n	n	n	n	n	n
Cc1c(C)n(C)c2ccc(C(=O)NCc3cccs3)cc12	u	12.6µM	x	n	u	10µM
COc1ccc(S(=O)(=O)N2CCN(c3ccccn3)CC2)cc1OC	25µM	n	n	n	n	n
CC(C)=CCCC1(C)C=Cc2c(O)c3c(c(CC=C(C)C)c2O1)OC12C(=CCCC1C(C)(C)O[C@@]2(C/C=C(\C)C(=O)O)C(=O)O)C3=O (stereo not given in full)	7.9µM	n	x	x	x	n
c1cncc(-c2csc(NCc3ccco3)n2)c1	n	x	x	x	u	n
CCn1c(=O)c2cc(C(=O)NCCN3CCOCC3)sc2c2ccccc21	32µM	u	x	n	n	n
N#CC1=C2SCN(c3ccccc3)CN2C(=O)CC1c1cccs1 (stereo not given)	13µM	n	n	n	2µM	4µM
COc1cccc(Nc2ncc3ncc(=O)n(C[C@H]4CCCO4)c3n2)c1	n	n	x	n[11.4 µM]	n	n
CSc1nc2ccc(NC(=O)C3CC(=O)N(Cc4ccco4)C3)cc2s1 (stereo not given)	n	n	x	n	n	n
O=C(Nc1ccccc1)C1=C(O)CC(c2ccco2)CC1=Nc1ccccc1 (stereo not given)	7.9µM	n	n	n	25µM	3.2µM
CCOc1ccc(-c2cnc(SCC(N)=O)nc2N)cc1	n	n	10.2	n	u	n
COCCN(CCOC)C(=O)c1ccc(Cc2nc3ccccc3[nH]2)cc1	n	x	x	x	u	n
CCN1CCCC1Cn1c(-c2ccccc2)nc2c(NCCOC)nc(C)nc21 (stereo not given)	25µM	n	x	x	u	n
CC(C)C(=O)Nc1cccc(-c2nc3ccccc3o2)c1	n	n	n	n	n	n
Cc1cccc(N2CCN(c3nc4ccc(Cl)cc4n4cnnc34)CC2)c1C	25µM	n	x	n	n	n
NC(=S)c1ccc[n+]([C@@H]2O[C@@H](COP(=O)([O-])OP(=O)(O)OC[C@@H]3O[C@@H](n4cnc5c(N)ncnc54)[C@@H](OP(=O)(O)O)[C@H]3O)[C@@H](O)[C@H]2O)c1	n	n	x	n	u	u
COc1ccccc1C1NC(=O)CS1 (stereo not given)	n	n	x	n	n	n
COc1cccc(-c2ccc3ncnc(NC4CC4)c3c2)c1	n	u	x	n[2.29 µM]	n	u
CCC(C)(C)n1nnnc1CN(Cc1cc2cc(OC)c(OC)cc2[nH]c1=O)C1CCCC1	32µM	n	n	n	n	u
CCNc1ncc2ncc(=O)n(Cc3cccs3)c2n1	25µM	n	x	n[11.4 µM]	u	n
SMILES	HSD17B inh	ERK AVP block	PK Bst	Luciferase inh	HADH2 inhib	15-hLO inh
O=c1c(-c2ccc(O)cc2)coc2cc(O)ccc12	31.6µM	n	x	10µM!	31.6µM	n
O=C(NCC1CCCO1)c1cc(-c2ccco2)nc2ccccc12 (stereo not given)	25µM	n	n	n	13µM	n
COCCCNC(=O)Cn1nc(-c2ccc(C)cc2)ccc1=O	25µM	n	n	n	n	n
CC1CN(c2nn3c(=O)c4ccccc4nc3c3ccccc23)CC(C)O1 (stereo not given)	n	n	u	n	n	n
CSc1nc(C)c(C(=O)Nc2ccccc2)c(C)c1C#N	25µM	n	n	n	n	n
O=C(Nc1sc2c(c1C(=O)O)CCCCC2)c1ccco1	n	n	x	20µM	n	n
CCCC(=O)Nc1cccc(-c2nc3cc(C)c(C)cc3o2)c1	25.1µM	n	x	7.94µM	n[11.4 µM]	n[11.4 µM]
Nc1nc2nc3c(nc2c(=O)[nH]1)CN(c1ccc(C(=O)O)cc1)C3=O	n[11.4 µM]	n[11.5 µM]	x	n[11.4 µM]	n[11.4 µM]	n[11.4 µM]
CC(=O)Nc1ccc(NC(C)=O)s1	n	n	x	n	u	20µM
